PLC-beta3 inh: inhibitors of human phospholipase C beta3. Q01970. Purified PLC-beta3, fluorogenic substrate, fluorescence. inhibition, % at 12.2 µM. 0.18% of 370,000 active. AID 720704; in the data active = inhibition above about 11%;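 also: 0% = median of compound wells on plate and 100% = full blocker control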
HGIII-sPLA2 inh: Blocks human group III sPLA2 activity; 0.56% of 370,000 active; QFRET BODIPY PC-A2 liposome hydrolysis, fluorescence; AID 743126; Q9NZ20; inhibition, % at 12.2 µM;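 active = inhibition above mean plus 3 SD of compounds lying within the high and low control bounds, cut at about 19% in these data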;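 also: 0% = median of test compound wells and 100% = no enzyme DMSO wells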
HIF activator: HIF pathway transcriptional activation; AID 1910; 0.32% of 300,000 active; activation, % at 7.5 µM (by protocol); U2OS HRE-luciferase reporter, luminescence; normalized: DMSO 0%, desferrioxamine 100%;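 active = mean activation of at least 10% of the iron chelator positive control signal, with at least half of replicates also reaching 10%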
PLC-gamma1 inh: PLC-gamma1 (human) inhibition, primary screen; P19174; purified PLC-gamma1, fluorogenic substrate, fluorescence; inhibition, % at 12.2 µM; 0.84% of 370,000 active; AID 720700; in the data active = inhibition above about 9.5%
AHR activator: activators of human aryl hydrocarbon receptor; AHR-responsive luciferase reporter cells, luminescence; AID 2796; activation, % at 5 µM; 2.5% of 320,000 active; P35869; in the data active = activation above about 47%;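 also: 0% = vehicle wells and 100% = reference agonist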
CR mimetic SO: caloric restriction mimetics inhibiting age-related superoxide in yeast; 0.18% of 330,000 active; S. cerevisiae aged cells, superoxide DHE fluorescence; stronger effect = lower value; superoxide response (% of plate mean), % at 10 µM; AID 2690;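 active = superoxide response under a set limit, about three screen SD below normal, cut at about 65% in these data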;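 also: yeast aged for seven days with compound at 30 °C before DHE staining; 100% = average MFI of all compound-treated wells on the plate with controls excluded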
AHR act cf: human AHR activation, confirmation; shares compounds with AHR activator; human cells, AHR-responsive luciferase reporter, luminescence; activation, % at 9 µM; 87% of 2,300 active; AID 2845; in the data active = activation above about 49%;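 also: HepG2 hepatoma cells carrying a DRE-driven firefly luciferase reporter; 0% = vehicle wells and 100% = reference agonist wells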
PXR counter: counter-screen for AHR activators: human PXR activators; cell-based PXR reporter, luciferase luminescence; AID 434939; shares compounds with AHR activator; 88% of 2,300 active; activation, % at 11.6 µM; in the data active = activation above about 11%;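 also: human hepatoma DPX-2 cells expressing full-length human PXR; 0% = DMSO and 100% = reference agonist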
Target sequence (O75469 whole entry, looked up): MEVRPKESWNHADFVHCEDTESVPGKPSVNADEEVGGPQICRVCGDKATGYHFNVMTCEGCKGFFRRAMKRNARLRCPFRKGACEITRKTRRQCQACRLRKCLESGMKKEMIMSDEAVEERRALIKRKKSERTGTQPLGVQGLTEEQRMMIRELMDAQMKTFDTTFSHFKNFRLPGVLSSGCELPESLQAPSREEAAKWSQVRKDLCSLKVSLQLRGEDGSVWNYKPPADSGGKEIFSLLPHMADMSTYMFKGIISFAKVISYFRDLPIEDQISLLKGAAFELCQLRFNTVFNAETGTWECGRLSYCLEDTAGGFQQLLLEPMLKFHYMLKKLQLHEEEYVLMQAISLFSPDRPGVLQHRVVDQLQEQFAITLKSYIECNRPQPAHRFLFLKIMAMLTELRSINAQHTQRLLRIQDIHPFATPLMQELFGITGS
Active calls of the source: *; i = inactive; . = no result shown. A selection: hits, their analogues and other compounds. The true share with any hit is near 3.9%.

SMILES	PLC-beta3 inh	HGIII-sPLA2 inh	HIF activator	PLC-gamma1 inh	AHR activator	CR mimetic SO	AHR act cf	PXR counter
C/C(=N\N=c1/sc2ccccc2n1C)c1ccccn1	-3.6	1.0	1.5	-3.5	104.3*	123.3	142.6*	25.5*
O=C1C(=Cc2ccccn2)CCc2ccccc21	-2.9	5.8	.	2.1	.	.	.	.
O=C(c1cccc(C(=O)N2CCN(c3ccccc3F)CC2)c1)N1CCN(c2ccccc2F)CC1	2.7	4.7	0.0	0.8	0.9	96.8	.	.
Fc1ccc2nc(Nc3nc4c(F)cc(F)cc4s3)sc2c1	-22.9	-1.9	4.0	-20.4	31.0	103.9	.	.
CC(C)(C)S(=O)N1Cc2cc(C(=O)N[C@@H]3CCN(Cc4ccccc4)C3)nc(-c3cccc(-c4cc5ccccc5o4)c3)c2[C@@H]1CCO (stereo not given in full)	-4.9	-3.1	.	-5.0	.	.	.	.
CC(C)C[C@@H]1COc2cc(Br)ccc2S(=O)(=O)N1Cc1cn(Cc2ccc(Br)cc2)nn1	2.4	1.4	.	1.8	.	.	.	.
CC(C)C(=O)Nc1nnc(NC(=S)Nc2ccccc2)s1	-6.5	5.0	2.9	1.0	103.6*	101.6	61.2*	20.9*
CN(C)C(/C=C/Nc1ccc(C#N)cc1)=C(C#N)C#N	-1.0	-2.0	0.0	1.0	109.2*	137.5	101.9*	25.1*
CCCCCn1nnnc1C1(C)CSCC(=O)N1Cc1ccco1 (stereo not given)	2.1	1.6	.	1.8	.	.	.	.
COc1ccc(/C=C2/CN(Cc3ccc(OC)cc3OC)C3=NC(c4ccc5ccccc5c4)CC(=O)N32)cc1 (stereo not given)	-117.4	3.6	.	-77.6	.	.	.	.
Cc1nc(-c2cccnc2)sc1C(N)=O	-2.2	3.5	-0.5	0.4	-0.3	128.1	.	.
COCCCNC(=O)C(=O)Nc1cc2c3c(c1)CCN3C(=O)CC2	-3.6	-0.8	0.0	-0.5	6.3	91.2	.	.
COc1ccc(S(=O)(=O)N2CCCCC2)cc1NC(=O)c1ccc(OC)c(OC)c1	-3.0	0.4	.	2.7	.	.	.	.
CCn1c(COc2ccc(C)cc2)nnc1SCc1cccc(C(F)(F)F)c1	-11.3	-9.0	.	-2.1	.	.	.	.
O=C(CSc1ccc2nnc(-c3ccccn3)n2n1)Nc1ccc(F)cc1F	-7.8	6.7	-0.5	2.1	-1.1	108.2	.	.
COC(=O)c1sc(NC(=O)OCc2ccccc2)nc1CCNC(=O)OC(C)(C)C	1.5	-3.5	.	-1.7	.	.	.	.
c1ccc(-c2csc(=Nc3cccnc3)n2CC2CCCO2)cc1 (stereo not given)	-0.5	-6.2	0.5	1.0	80.4*	95.0	55.4*	96.9*
Nc1c(Cl)c(Cl)nc(C(=O)N/N=C/c2cccnc2)c1Cl	-5.2	-0.8	0.4	-0.7	85.7*	104.9	77.7*	39.5*
Cc1cccc(C(C)C)c1-n1nnnc1-c1ccccc1	0.4	-2.7	.	-1.2	-0.5	91.8	.	.
CN(CC(=O)NCc1cccs1)CC(=O)Nc1ccccc1Cl	-2.8	1.3	.	-0.2	.	.	.	.
O=C(CSc1ccc(Cl)cc1)N1CCN(c2c(Cl)cccc2[N+](=O)[O-])CC1	-3.7	-4.0	0.8	1.1	1.7	101.6	.	.
O=C(CC1Nc2ccccc2NC1=O)Nc1ccc2c(c1)OCO2 (stereo not given)	-4.3	-22.0	1.1	-1.3	152.7*	87.2	136.5*	24.5*
O=C(NCCOc1ccccc1)C1Nc2ccc(C(F)(F)F)cc2C2c3ccccc3CC12 (stereo not given)	-1.3	1.2	-4.5	-1.1	87.0*	106.1	6.5	78.4*
COc1ccccc1-n1cc(-c2ccccc2)[nH]c1=S	-3.8	10.2	2.2	2.5	102.3*	97.4	105.7*	48.5*
CCCC(=O)N1CCC(NS(=O)(=O)c2ccc3c(c2)CCN3C(C)=O)CC1	2.9	13.9	.	1.8	.	.	.	.
SMILES	PLC-beta3 inh	HGIII-sPLA2 inh	HIF activator	PLC-gamma1 inh	AHR activator	CR mimetic SO	AHR act cf	PXR counter
COc1cccc(C2=CC(=O)C[C@H](c3ccc4c(c3)OCO4)C2)c1OC	.	.	.	.	119.5*	122.4	109.2*	148.3*
O=C(Nc1ccnc(-c2cccnc2)n1)c1ccccc1Cl	1.3	-6.1	0.0	-0.6	135.9*	92.2	37.4	16.9*
Cc1csc(=O)n1CCC(=O)NCc1ccc(F)cc1	-3.2	13.1	.	1.6	-1.3	115.6	.	.
O=C(Nc1ccnn1C1CCN(Cc2cccc(OCCO)c2)CC1)C1CC1	-3.2	-2.9	-0.3	-1.0	-2.9	105.0	.	.
C[C@H]1CCC[C@H](O)CC(=O)c2c(O)cc(O)cc2CC(=O)O1	-1.0	-2.5	.	-1.9	.	.	.	.
CC(/C=N/Nc1nc(C)cc(=O)[nH]1)=C\c1ccccc1	0.7	3.5	0.5	-0.1	7.8	89.1	.	.
Cc1nc(-c2cccnc2)sc1C(=O)Nc1ccc(Cl)cc1	-4.5	-0.9	-0.2	-2.5	124.3*	111.1	111.9*	13.2*
NC1=NC(=O)/C(=C/c2cn(Cc3ccccc3)c3ccccc23)S1	-9.3	-6.2	-33.7	-6.9	115.5*	115.1	87.3*	25.1*
Cc1cccc(Nc2nc(-c3ccc(F)cc3)cs2)n1	2.0	-2.8	2.7	1.1	79.5*	96.0	110.9*	10.3*
COCCSc1nnc(-c2cccnc2)n1Cc1ccccc1	0.7	-1.8	.	-1.1	.	.	.	.
C/C(=N\NC(=O)c1cccc([N+](=O)[O-])c1)c1cccs1	-1.2	-4.8	0.8	4.9	80.9*	115.1	78.9*	30.7*
CCCC(=O)Nc1nc(C)c(-c2csc(Nc3cc(OC)ccc3OC)n2)s1	-34.6	4.1	-1.3	-22.0	85.0*	101.1	75.9*	45.0*
O=[N+]([O-])c1cccn2cc(-c3ccc(Br)cc3)nc12	-18.2	13.3	1.8	-1.6	106.5*	107.3	214.3*	17.3*
Cc1ccccc1Nc1n[nH]c(C)c1[N+](=O)[O-]	2.7	-4.1	-0.1	9.3	80.1*	95.2	106.5*	22.2*
O=C(Nc1cccc(S(=O)(=O)N2CCCC2)c1)c1ccc2c(c1)OCO2	-0.1	0.0	0.3	1.9	87.7*	106.1	63.5*	208.7*
O=C(C(=O)N1CCN(S(=O)(=O)c2cccc(C(F)(F)F)c2)CC1)c1cccc(C(F)(F)F)c1	7.9	13.7	.	-2.7	.	.	.	.
CC[C@@]1(c2cccc(Cl)c2)C(=O)N(C(=O)OC(C)C)N1C(=O)OC(C)C	3.4	2.9	.	1.0	.	.	.	.
Nc1nc(NCc2ccccc2)nc(NCc2ccccc2)c1[N+](=O)[O-]	3.5	-11.9	.	0.6	-0.6	105.5	.	.
O=C1C=C(c2cccc(Br)c2)C[C@@H](c2ccc3c(c2)OCO3)C1	-4.9	-4.6	.	0.7	86.4*	120.9	83.3*	32.9*
Cc1occc1C(=O)Nc1ccc(Br)cc1F	5.2	2.2	-22.2	3.8	25.5	101.2	.	.
O=C(NC1CCC1)O[C@H]1CC[C@@]23CCCN2C(=O)CCC[C@H]3C1	0.1	-0.2	.	2.4	.	.	.	.
COc1ccc(F)cc1C1=CC(=O)C[C@H](c2ccc3c(c2)OCO3)C1	-22.0	-9.6	.	-14.3	86.1*	81.8	72.8*	111.7*
